PubChem BioAssay AID818 (SRMLSC, 2007)
The campaign covered roughly 140,000 compounds. About 2,100 (1.5%) were called active. Many of the other results were omitted from the sample, so actives are more common in it than they were. Values without a mark were called inactive.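 Rule for the calls: active = viability at or under a set limit, the compound median less 4 SD (cut at about 6% in these data); inactive = the rest.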

test: primary screen for growth suppressors in beta-catenin knockout HCT116 cells (colon tumor, human) (AID 818); details: CellTiter-Glo, 60 h, at 10 µM, active compounds read low;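 note: 0% = Hyamine 1622 control at 20 µM and 100% = untreated cell control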

Compound	viability
CC(=O)N1CCN(c2cccc(C)c2C)CC1	99.9%
Cc1c(Cl)c([N+](=O)[O-])nn1CCCC(=O)Nc1cc(Cl)ccc1Cl	91.2%
CNC(=O)c1csc(-c2ccccc2)n1	96.8%
Cn1cc([N+](=O)[O-])c(C(=O)Nc2cnn(Cc3ccc(F)cc3)c2)n1	8.14%
CSCCC(NC(=O)COc1ccccc1)C(=O)Nc1ccc(C)cc1 (stereo not drawn)	99.2%
O=C(Nc1cccc(F)c1)c1coc(=O)c(Br)c1	45%
CCN(CC)c1ccc(/C=N/Nc2nc(C)cc(=O)[nH]2)cc1	76.5%
CCCOc1ccc(C(=O)C(CCC(CNCC)C(=O)c2ccc(OCCC)cc2)CNCC)cc1 (stereo not drawn)	0.87% (active)
CCOc1ccc(Br)cc1S(=O)(=O)Nc1cccc(S(=O)(=O)N(CC)CC)c1	96.4%
O=C1NC(=Nc2ccc(Cl)cc2)SC1Cc1cccc(Cl)c1Cl (stereo not drawn)	101%
Cc1[nH]n(-c2cccc(Cl)c2)c(=O)c1/C=N/n1c(C)nc2ccccc2c1=O	85.9%
CCC(=O)/C=C1\Sc2ccccc2N1CC	89%
COc1ccc(C)cc1Nc1nc(-c2c(C)[nH]c3ccccc23)cs1	89.8%
COc1cc2c(cc1O)C(SC)=NC(C)(C)C2	2.29% (active)
Cc1ccc2c(CC(=O)NCc3cccs3)coc2c1	102%
CCCCc1nc(NCc2ccccc2)c(C#N)c2c1CCCC2	81%
Cc1ccc(-c2nc(-c3cccnc3)sc2CC(=O)Nc2ccc(C)c(Cl)c2)cc1	58.3%
COc1ccc(/C=C/C(=O)c2cc(Br)ccc(=O)c2O)cc1	11.3%
COc1ccccc1N1CCN(C(=O)CN(Cc2ccc(Cl)cc2)S(C)(=O)=O)CC1	68.4%
CCCCC(C(=O)OCC(=O)c1ccc(OC)cc1)N1C(=O)c2ccccc2C1=O (stereo not drawn)	103%
CCCCCCc1cc2cc(-c3nnc(-c4ccccc4)o3)c(=O)oc2cc1O	1.64% (active)
COC(=O)c1sc2ncccc2c1OCc1ccc(Cl)cc1Cl	67.4%
COc1ccc(C(C(=O)NC2CCCCC2)N(C(=O)Cc2c[nH]c3ccccc23)c2ccccc2)cc1OC (stereo not drawn)	63.4%
O=C(NC(=S)Nc1ccc2oc(=O)ccc2c1)c1ccc(-c2cccc(Cl)c2Cl)o1	101%

Compound	viability
COC(C(=O)NCc1ccccc1C)c1ccccc1 (stereo not drawn)	90%
Cc1ccccc1C(CC(=O)c1cccs1)C(C#N)C#N (stereo not drawn)	2.37% (active)
COc1cccc(/C=N\NC(=O)C2=NNC(=O)C2C)c1O (stereo not drawn)	45.9%
CC(=O)NS(=O)(=O)c1ccc(NC(=O)C2C3C=CC(C3)C2C(=O)O)cc1 (stereo not drawn)	98.2%
Cc1ccc(NC(=O)c2oc(=O)c3ccccc3c2-c2ccccc2)c(C)c1	38.7%
CCC(C)N1C(=O)S/C(=C/c2ccc(Sc3nc4ccccc4[nH]3)o2)C1=O (stereo not drawn)	4.08% (active)
Cc1ccc(SCC(=O)c2sc(-c3ccccc3)nc2C)cc1	94.5%
Oc1c(Cl)cc(Cl)c(Cl)c1Cc1c(O)c(Cl)cc(Cl)c1Cl	4.83% (active)
CC(C[N+](C)(C)C)OC(N)=O (stereo not drawn)	1.28% (active)
S=C1SCN(CCN2CCOCC2)CN1Cc1ccccc1	20.5%
C/C(=N\NC(=O)Cc1ccc(F)cc1)c1ccc(F)cc1	99.1%
CCOC(=O)C1=C(C)N=c2s/c(=C\C(=O)OC)c(=O)n2C1c1ccc(OC)cc1 (stereo not drawn)	98.8%
COc1ccc(CCNc2cc(C)nc3c(-c4ccc(Cl)cc4)c(C)nn23)cc1OC	74.8%
Brc1ccc(-c2csc(N/N=C/c3ccc4c(c3)OCO4)n2)cc1	84.8%
COc1ccc(C2NC(=S)NC3=C2CCc2ccccc23)cc1OC (stereo not drawn)	81.8%
COc1ccc(Nc2cc(C)nc(-n3nc(C)cc3C)n2)cc1	15.2%
Cc1cc(C)c2nc3nc(C)cc(C)c3c(N)c2c1	1.48% (active)
O=C(NCCCO)/C(=C\C=C\c1ccccc1)NC(=O)c1ccccc1Cl	94%
CCOc1cc(N2CCOCC2)c(OCC)cc1NC(=O)COc1cccc2cccnc12	4.29% (active)
CCOC(=O)C1=C(C)NC(=S)NC1c1cccs1 (stereo not drawn)	84.5%
CCOc1cc(N2CCOCC2)c(OCC)cc1NC(=O)COC(=O)[C@H](Cc1c[nH]c2ccccc12)NC(C)=O	87.2%
Cc1ccc2[nH]c(=O)c(CC=C(Cl)Cl)c(C)c2c1	88.7%
O=C(COC(=O)c1cc([N+](=O)[O-])ccc1NCc1ccccc1)NC1CCCCC1	45.6%
Cc1cc(/C=C2\SC(=Nc3ccc(N4CCOCC4)cc3)N(C)C2=O)c(C)n1-c1cccnc1	54.8%
